Shown are actives, neighbours in structure and some others; about 7.5% of the full set was active somewhere.
VP16 counter: inhibits Gal4-VP16 luciferase reporter, ROR gamma counter-screen; Potency, µM (series often up to 53.6 µM), for the others: at the top dose activity, negative = inhibition, usual class: inhibitors; AID 2546; Drosophila S2 Gal4-VP16 UAS-luciferase, luminescence, 20 h; 3.5% of 310,000 active;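 further: Gal4-VP16 expression switched on by copper sulfate through the metallothionein promoter; potency means the concentration at half of the fitted maximal effect; nearly all actives have a fitted effect of over 50% in size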
TSHR antagonist: human thyrotropin receptor antagonism; activity change, negative = inhibition, % at 11.5 µM; 0.2% of 330,000 active; TSHR-expressing cells, TSH-stimulated cAMP HTRF, 2 h; stronger effect = lower value;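 active means activity change below a set negative limit, meaning inhibition stronger than a set level, cut at about -70% in these data; inconclusive means activity change between two set negative limits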
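Antagonism was scored as loss of TSH-driven cAMP in TSHR cells, stimulated with 4nM TSH (EC80) for 2 hours at 37 deg C and detected by homogeneous HTRF competition immunoassay.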
RORgamma inh: blocks mouse ROR gamma transcriptional activity. P51450. Drosophila S2 Gal4-RORgamma UAS-luciferase reporter, 20 h. Potency, µM (highest dose often 53.6 µM), for the others: at the highest dose activity change, negative = inhibition, actives largely listed as inhibitors. 5.4% of 310,000 active. AID 2551; further: potency means the concentration at half of the fitted maximal effect; nearly all actives have a fitted effect of over 60% in size
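Using a luciferase readout, inhibitors were identified by reduced reporter activity in Drosophila cells coexpressing a copper-inducible Gal4–ROR gamma fusion and UAS-driven Photinus luciferase, incubated 20 hr after 700 uM copper sulfate.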
ELG1 DNA repair: ELG1-dependent DNA repair inhibition. Potency, µM (titrated, usually from 46.1 µM), without a hit: at the top dose activity change, negative = inhibition, hits mostly inhibitors. AID 504467. HEK293T ELG1-luciferase reporter, luminescence, 16 h; DNA damage induced by 5-fluorouridine. 2.3% of 330,000 active; further: potency means the concentration at half of the fitted maximal effect; nearly all actives have a fitted effect of over 55% in size
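5-Fluorouridine DNA damage + compound/DMSO, 2,000 cells/well, 16 h, 37 °C/5% CO2. ONE-Glo, 30 min RT, luminescence. Readout = decrease in reporter signal.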
B2AR arrestin: beta2AR (human) beta-arrestin recruitment activity. beta-arrestin recruitment to beta2AR, cell-based reporter. Potency, µM (top dose mostly 46.1 µM), for inactives: at the top dose activation, hits mostly activators. 0.02% of 330,000 active. AID 492947;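 further: potency means the concentration at half of the fitted maximal effect; 0% = DMSO controls and full agonism = EC100 isoproterenol or metaproterenol; nearly all actives have a fitted effect of over 65% in size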
Target sequence (P07550 whole entry, looked up): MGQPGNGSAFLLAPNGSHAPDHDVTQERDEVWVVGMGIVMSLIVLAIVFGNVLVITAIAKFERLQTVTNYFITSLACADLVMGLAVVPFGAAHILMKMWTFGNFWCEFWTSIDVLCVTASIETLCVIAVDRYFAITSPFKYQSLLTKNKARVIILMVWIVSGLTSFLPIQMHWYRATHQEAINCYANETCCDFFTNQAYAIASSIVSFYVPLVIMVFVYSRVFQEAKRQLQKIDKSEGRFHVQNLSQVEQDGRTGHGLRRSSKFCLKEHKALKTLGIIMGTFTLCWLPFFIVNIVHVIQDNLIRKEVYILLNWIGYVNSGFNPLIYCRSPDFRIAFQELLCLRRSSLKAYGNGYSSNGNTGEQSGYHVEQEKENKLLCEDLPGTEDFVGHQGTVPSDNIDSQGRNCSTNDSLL
Active calls of the source: *; ? = inconclusive; / = no result given; [ ] = remark or other dose. Unless noted, the call rests on the fitted dose curve; in most records, active means well fitted curve in the direction sought with a large enough effect; inconclusive means small, poorly fitted or top-dose-only effect, or another doubt; inactive means no such curve, though single readings can be large; an effect the other way counts as inactive or inconclusive. Unless noted, on the % scale 0 is the no-effect control and ±100 the full control effect.

SMILES	VP16 counter	TSHR antagonist	RORgamma inh	ELG1 DNA repair	B2AR arrestin
Cc1ccc(N(CC(=O)Nc2cc(C)cc(C)c2)S(=O)(=O)c2c(C)noc2C)cc1	11µM*	-14	-28%	-23%	0%
CC(C)Cn1c(-c2csc3ccccc23)n[nH]c1=S	6.3µM*	-19	1.1µM*	9%	0%
O=C(CNC(=S)N(Cc1ccccc1)Cc1ccccc1F)NCc1ccccc1	-11%	-12	21%	?	0%
Cc1ccc(NC(=O)CN(C)CC(=O)Nc2c(C)cccc2C)c(Br)c1	-2%	-8	?	7.3µM*	0%
O=C(CCN1C(=O)/C(=C\c2ccccc2)SC1=S)NNC(=O)c1ccncc1	3%	0	-21%	-2%	0%
CCOC(=O)c1sc2nc(CC(=O)OC)nc(N3CCN(c4ccccn4)CC3)c2c1C	2%	-4	?	9.2µM*	0%
CO[C@H]1COC(=O)C/C=C\[C@H](C)[C@@H](NS(=O)(=O)c2ccc(C)cc2)COC(=O)C/C=C\[C@@H]1C	11%[10 µM]	/	11%[10 µM]	/	/
O=C(NNC(=S)NC(=O)c1cccc([N+](=O)[O-])c1)c1ccc(O)cc1	13µM*	0	13µM*	15%	0%
Cc1ccc(Sc2c([N+](=O)[O-])c(=O)n(C)c3ccccc23)cc1	7.1µM*	-73*	11µM*	4%	0%
Cc1ccc(-c2cc3nc(-c4ccccc4)cc(N4CCC5(CC4)OCCO5)n3n2)cc1	9%	-9	?	-30%	0%
NC(=O)N[C@H]1NC(=O)NC1=O	-4%[17 µM]	/	-11%[2.98 µM]	/	/
Oc1ccc(-c2n[nH]c(C(F)(F)F)c2-c2ccccc2)c(O)c1	1.6µM*	-33	5.6µM*	?	-1%
COC(=O)CSc1nnc(NC(=O)c2ccc3c(c2)OCO3)s1	?	-21	6.3µM*	?	0%
Cc1ccc(-n2c(C)n[nH]c2=S)cc1C	?	5	11µM*	8%	2%
Cc1ccc(-n2cc(CN3CCN(Cc4nccn4C)CC3)c(-c3cccc(C)c3)n2)cc1	-4%	2	10µM*	?	0%
O=C(O)C1OC(O)C(O)C(O)C1O (centres undefined)	-6%	/	-3%	/	/
COc1ccc2nc(C)cc(SCC(=O)N/N=C/c3ccc(O)cc3O)c2c1	?	-8	18µM*	?	0%
O=C(NC1CCCCCC1)C(=S)N1CCOCC1	-3%	-2	12%	15%	0%
Cn1c(/C=N/NC(=O)c2ccccc2)nc2ccccc21	0%	1	13µM*	4%	0%
O=C(COC(=O)/C=C/c1cccc(F)c1)NC(=O)NC1CCCC1	/	-2	/	0%	-1%
CCOC(=O)C1CCN(C(=O)CNC(=O)c2nn(-c3ccc(OC)c(Cl)c3)c(=O)c3ccccc23)CC1	-7%	12	1%	15µM*	0%
COc1ccc2cc(-c3ccccc3F)ncc2c1	/	-8	/	?	-1%
COc1ccc(-c2cc(-c3cc(F)ccc3O)[nH]n2)cc1OC	?	-34	-89%	?	0%
O=C1c2ccccc2C(=O)C1c1ccnc2ccccc12	?	-19	?	?	-1%
Cc1ccc(NC(=O)COC(=O)CCc2c[nH]c3ccccc23)c(C)c1	/	-12	/	0%	0%
SMILES	VP16 counter	TSHR antagonist	RORgamma inh	ELG1 DNA repair	B2AR arrestin
CCCC[C@@H]1C=C(C(=O)O)[C@H](c2ccc(C#N)cc2)N1S(=O)(=O)c1ccc(C)cc1	/	-11	/	-10%	0%
CC1=NN(C(=O)COc2ccc(C)c(C)c2)C(O)(c2ccc(Cl)cc2)C1 (centres undefined)	16µM*	-3	7.1µM*	-2%	0%
O=C(O)/C=C/C(=O)c1c(-c2ccccc2)[nH]c2ccccc12	?	-15	14µM*	?	0%
O=C(COc1ccc2ccc(=O)oc2c1)Nc1c(Cl)cccc1C(F)(F)F	-3%	4	?	-7%	0%
Cc1ccc(C)c(S(=O)(=O)N2CCN(C(=O)Cn3[nH]c(=O)c4ccccc4c3=O)CC2)c1	/	8	/	?	0%
O=C(CSc1cccc[n+]1[O-])c1cc(Cl)ccc1Cl	?	-1	11µM*	?	?
Cc1sc2ncnc(Sc3ccccc3C(=O)Nc3ccc(C#N)cc3)c2c1C	-7%	-4	4%	?	0%
COc1ccc(NC(=S)Nc2ccc(Oc3ccccc3)cc2)cc1	-6%	8	11%	?	0%
CC(=O)Nc1ccc(S(=O)(=O)NC2CCCCCC2)cc1	-11%	2	9%	-1%	0%
Cc1ccccc1Oc1nc(-c2ccccn2)nc2ccccc12	1.3µM*	-7	0.32µM*	?	0%
Cc1ccc(OCc2nnc(SCC(=O)c3cccc([N+](=O)[O-])c3)n2C)cc1	?	1	2µM*	0%	0%
COC(=O)c1sccc1NC(=O)CSc1nnnn1-c1ccccc1C	-8%	4	1%	18µM*	0%
COc1cccc(OC)c1C(=O)Nc1ccc(C(=O)NCc2ccccc2)cc1	15%	-7	3%	3%	0%
NC(=O)c1ccc(NC(=S)NCc2ccco2)cc1	9%	0	11%	9%	0%
Cc1nc2c3ccccc3nc(NNC(=O)CCC(=O)NCCC(C)C)n2n1	3%	14	-4%	8%	0%
O=C(CO/N=C/c1ccc(Cl)cc1Cl)NNC(=O)c1ccc(Cl)cc1Cl	?	0	0.089µM*	10%	0%
Cc1ccc(N2C(=O)C3C4C=CC(CNC(=S)Nc5ccc(Cl)cc5)(O4)C3C2=O)cc1 (centres undefined)	3.2µM*	16	7.1µM*	-20%	-2%
Cn1c2ccccc2c(=O)c2ccc(F)cc21	-3%	18	-22%	24%	-1%
O=C(CCCN1C(=O)/C(=C/c2ccco2)SC1=S)Nc1cccc(C(=O)O)c1	-25%	15	-11%	0%	0%
CCOc1ccc(C(=O)Nc2ccccc2N2CCCC2)cc1	-9%	-1	-19%	21%	-1%
COc1ccc(NC(=S)Nc2ccc(S(=O)(=O)N3CCOCC3)cc2)c(OC)c1	3%	-5	-24%	23µM*	0%
O=C1C=CC(=O)c2c(O)c(Cl)c(Cl)c(O)c21	-5%	/	?	/	/
CN(C)c1cccc(C(=O)OCc2cc(=O)oc3cc(O)ccc23)c1	?	-25	8.9µM*	10%	0%
O=C1CCC2(CC1)NC(=O)N(c1ccccc1)N2	6%	9	-12%	?	0%
CC(=O)c1cccc(NC(=O)Nc2ccc(C(=O)N3CCOCC3)cc2)c1	?	23	?	10µM*	0%
O=C(C(=O)N1CCCCC1)c1c(-c2ccccc2)[nH]c2ccccc12	17%	7	-7%	0%	0%

Assay outcomes as filed in PubChem.
